MITF TRPM1 inh: reduces MITF-dependent TRPM1 promoter luciferase signal; inhibition, % at 12.5 µM; SK-MEL-5 TRPM1 promoter luciferase, 24 h; 330,000 compounds, 0.83% hits;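 active means mean inhibition across replicates of 60% or more, whatever share of single replicates reaches that level; inconclusive means some that reach 60%, reason not given; inactive means mean inhibition across replicates below 60%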
Peg3 prom inh: reduces Peg3 promoter-driven luciferase expression in HeLa; HeLa PEG-Prom luciferase reporter, luminescence, overnight; inhibition, % at 20 µM; 360,000 compounds, 1.7% hits;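 active means inhibition of at least 50% at 20 µM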
ABHD5 PLIN5 PPI: ABHD5-PLIN5 protein interaction inhibition; 360,000 compounds, 0.78% hits; inhibition, % at 4 µM; Split G. princeps luciferase complementation, luminescence, 4 h;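 active means inhibition above the mean inhibition across every tested compound plus 3 SD, cut at about 22% in these data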;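 further: 0% = DMSO only wells and the 100% control is not disclosed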
Target sequence (Q00G26 whole entry, looked up): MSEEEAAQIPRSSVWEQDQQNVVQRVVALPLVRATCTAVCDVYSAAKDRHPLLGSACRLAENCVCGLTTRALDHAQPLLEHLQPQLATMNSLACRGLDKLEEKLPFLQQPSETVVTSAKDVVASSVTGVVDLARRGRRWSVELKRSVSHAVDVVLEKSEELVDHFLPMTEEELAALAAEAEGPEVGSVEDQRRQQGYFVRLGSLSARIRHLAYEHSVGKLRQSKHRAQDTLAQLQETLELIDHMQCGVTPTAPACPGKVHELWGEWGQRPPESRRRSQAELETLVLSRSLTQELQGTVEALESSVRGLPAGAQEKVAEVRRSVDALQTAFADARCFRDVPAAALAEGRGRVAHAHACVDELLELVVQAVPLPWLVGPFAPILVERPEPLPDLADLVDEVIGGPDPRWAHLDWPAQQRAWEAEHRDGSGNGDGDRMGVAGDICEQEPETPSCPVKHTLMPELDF
Target sequence (Q8WTS1 whole entry, looked up): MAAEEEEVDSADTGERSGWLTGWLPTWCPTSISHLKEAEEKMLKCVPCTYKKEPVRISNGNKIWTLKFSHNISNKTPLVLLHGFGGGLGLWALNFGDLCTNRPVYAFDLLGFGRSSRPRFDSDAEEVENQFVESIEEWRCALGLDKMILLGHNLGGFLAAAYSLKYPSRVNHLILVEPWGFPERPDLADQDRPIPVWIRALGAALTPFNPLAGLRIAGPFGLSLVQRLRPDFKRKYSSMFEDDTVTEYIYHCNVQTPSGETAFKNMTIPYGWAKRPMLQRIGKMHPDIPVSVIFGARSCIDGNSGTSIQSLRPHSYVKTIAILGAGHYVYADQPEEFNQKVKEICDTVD
Shn3 inh set2: inhibitors of Schnurri-3 3'UTR reporter in osteoblasts; AID 588674; Clone20 osteoblast Shn3 3'UTR firefly luciferase, 24 h; 360,000 compounds, 0.52% hits; inhibition, % at 12.5 µM;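 active means mean inhibition of at least 75% with every replicate also reaching 75%; inconclusive means mean inhibition at least 75% but some replicate below; inactive means mean inhibition below 75%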;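 further: 0% = median of neutral control wells and 100% = pilot-screen positive control compound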
EWS-Fli block: blocks EWS/Fli oncoprotein-driven transcription | inhibition, % at 12.6 µM | 350,000 compounds, 0.67% hits | A673 NR0B1-luciferase reporter, viability-normalised;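 active means mean inhibition of at least 50% after viability correction, with every replicate also passing that limit; inconclusive means mean reaches 50% but only one of two replicates passes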;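 further: firefly luciferase signal divided by Alamar Blue viability fluorescence both relative to DMSO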
PAX8 inh HTS: lowers PAX8-driven luciferase in RMG-I cells. inhibition, % at 12.6 µM. AID 652154. 360,000 compounds, 1.2% hits. RMG-I TPO-luciferase reporter, SteadyGlo, 24 h;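 active means mean replicate inhibition at least 60% with every replicate also reaching 60%; inconclusive means only one of the two criteria is met; inactive means mean below 60% and not all replicates reaching 60%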;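 further: luciferase light reporting Pax8 driven TPO promoter activity; plate controls were median of neutral control wells for no effect and mitoxantrone controls for full effect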
* hit, by the source's call; ? = inconclusive; nt = not tested or not shown. This is a sample that favours compounds with a hit; in the whole collection about 3% have one here.

SMILES	MITF TRPM1 inh	Peg3 prom inh	ABHD5 PLIN5 PPI	Shn3 inh set2	EWS-Fli block	PAX8 inh HTS
O=C(/C=C/c1cccc([N+](=O)[O-])c1)NCCSCc1ccc(Cl)cc1	-2	15	0	12	58*	2
NC(Cc1ccc(C(F)(F)F)cc1)c1csc(Nc2nncc3ccccc23)n1 (stereo not given)	nt	94*	-4	7	11	10
COc1ccc(NC(=O)CN(C)C(=O)/C=C/c2ccc(S(=O)(=O)N3CCCCCC3)cc2)cc1	6	52*	-3	7	12	3
Cc1ccc2nc(-c3cc(-c4ccccc4)no3)cn2c1	31	11	-3	49	69*	40
O=C(CCl)NCc1cc(-c2ccc(Cl)cc2)no1	22	27	2	-4	62*	64*
CN1[C@@H]2Cn3c(ccc(-c4cccnc4)c3=O)[C@H]1[C@@H](C(=O)N1CCC(Cc3ccccc3)CC1)[C@@H]2CO	nt	nt	nt	nt	2	-9
CO[C@@H]1CN(C)C(=O)c2ccc(NC(=O)Nc3ccccc3F)cc2OC[C@@H](C)N(C(=O)Nc2ccccc2F)C[C@H]1C	nt	nt	nt	nt	8	-3
C[C@@H]1CN([C@H](C)CO)C(=O)c2cc(NC(=O)Nc3ccc(C(F)(F)F)cc3)ccc2O[C@@H](C)CCCCO[C@H]1CN(C)S(C)(=O)=O	nt	nt	nt	nt	2	73*
C[C@@H]1CCCCO[C@@H](CN(C)C(=O)Nc2ccccc2)[C@H](C)CN([C@H](C)CO)C(=O)c2cc(NC(=O)Nc3ccc(C(F)(F)F)cc3)ccc2O1	nt	nt	nt	nt	6	86*
CN1OC[C@@H]2CN(C(=S)Nc3cc(C(F)(F)F)cc(C(F)(F)F)c3)[C@H](c3ccccc3Br)C[C@@H]21	nt	nt	nt	nt	10	84*
Cc1ccc(NC(=O)CSc2nc3ccccc3c(=O)n2CCCN2CCCCC2)cc1C	70*	55*	10	16	nt	-43
Cc1nc(N2CCN(C(=O)c3ccco3)CC2)c2c3c(sc2n1)CCCC3	3	16	9	24	nt	nt
Cc1ccc(C(C)C)c(OCc2ccc(C(=O)N/N=C/c3cccc(O)c3O)cc2)c1	83*	14	-12	94*	30	57
CCOc1ccccc1Nc1nc(-c2sc(NC(=O)c3ccco3)nc2C)cs1	45	60*	-6	14	6	43
CCOc1ccc(C(=O)CC(C(=O)O)N2CCN(Cc3ccccc3)CC2)cc1 (stereo not given)	8	8	95*	-48	nt	nt
COc1ccc(-c2cc3nc(C)cc(N4CCN(C(=O)c5cccnc5)CC4)n3n2)cc1	nt	-19	2	7	-14	-9
COc1ccc(NC(=O)N2CCCCN3[C@@H](CO)[C@H](c4ccc(C#Cc5ccccc5)cc4)[C@@H]3C2)cc1	nt	nt	nt	nt	8	70*
C[C@H]1CCCCO[C@H](CN(C)C(=O)Nc2ccc(F)cc2)[C@@H](C)CN([C@@H](C)CO)C(=O)c2cc(NC(=O)Nc3ccc(C(F)(F)F)cc3)ccc2O1	nt	nt	nt	nt	4	84*
C[C@H](CO)N1C[C@H](C)[C@H](CN(C)Cc2ccc(-c3ccccc3)cc2)Oc2c(NC(=O)C3CCCCC3)cccc2C1=O	nt	nt	nt	nt	23	nt
O=C(C[C@H]1C[C@@H]2c3cc(NC(=O)c4cccnc4)ccc3O[C@@H]2[C@H](CO)O1)NCc1cc(F)ccc1F	nt	nt	nt	nt	4	-19
O=C(C[C@H]1C=C[C@H](NS(=O)(=O)c2ccccc2)[C@@H](CO)O1)NCc1ccccc1F	nt	nt	nt	nt	-2	-15
CC(SCc1ccccc1)C(=O)Nc1ccc(F)cc1 (stereo not given)	-2	-24	-4	7	-15	6
C[C@@H]1CN([C@@H](C)CO)C(=O)Cc2cc(NC(=O)c3ccncc3)ccc2O[C@H]1CN(C)Cc1ccc(Cl)c(Cl)c1	nt	nt	nt	nt	nt	32
C[C@H](CO)N1C[C@H](C)[C@@H](CN(C)Cc2ccc(C(=O)O)cc2)OCCCC[C@H](C)Oc2ccc(NS(=O)(=O)c3cccs3)cc2C1=O	nt	nt	nt	nt	-7	1
CC(=O)N1[C@H](CO)[C@@H](c2ccccc2)[C@@H]1CN(C)C(=O)CN1CCOCC1	nt	nt	nt	nt	-5	-1
SMILES	MITF TRPM1 inh	Peg3 prom inh	ABHD5 PLIN5 PPI	Shn3 inh set2	EWS-Fli block	PAX8 inh HTS
NC(Cc1ccc(Cl)cc1)c1csc(NC(=O)Nc2ccccc2)n1 (stereo not given)	nt	101*	-3	21	-3	14
C#CCOCCOCCOCCNc1nc(N2CCN(C(=O)[C@H](Cc3ccc(O)cc3)n3cc([C@@H](N)C(C)CC)nn3)CC2)nc(N2CCN(C(=O)[C@H](Cc3cc4ccccc4[nH]3)n3cc([C@@H](N)C(C)CC)nn3)CC2)n1 (stereo not given in full)	28	0	25*	-6	nt	nt
CCn1c(-c2ccccc2)c(C(=O)CCl)c2ccccc21	73*	46	-2	15	34	39
CN(CCc1cn[nH]c1)Cc1nc(C(c2ccccc2)c2ccccc2)no1	6	16	-2	-14	8	144*
C[C@@H]1CN([C@@H](C)CO)C(=O)c2cccc(NS(=O)(=O)c3ccc(F)cc3)c2O[C@H]1CN(C)Cc1ccc(-c2ccccc2)cc1	nt	nt	nt	nt	38	78*
C/C(=C\c1ccccc1)C(=O)NCCN1CCOCC1	-1	1	-6	-1	nt	-35
CCCOCc1ccc(O)c2ncccc12	69*	42	0	57	30	31
Cc1ccccc1-c1ccc2c(c1)O[C@@H](CN(C)Cc1ccncc1)[C@H](C)CN([C@H](C)CO)S2(=O)=O	nt	nt	nt	nt	66*	nt
CN1CCc2c(sc(NC(=O)c3ccc([N+](=O)[O-])o3)c2C(N)=O)C1	86*	107*	9	-10	67*	95*
Cc1ccc2c(c1)/C(=C/c1ccccc1)C(=O)N2	4	11	23*	-15	-5	-17
NC(Cc1ccccc1)c1csc(Nc2ccc(C(=O)c3ccccc3)cc2)n1 (stereo not given)	nt	66*	9	64	11	12
C[C@@H]1CN([C@@H](C)CO)C(=O)c2ccccc2-c2ccccc2CO[C@@H]1CN(C)C(=O)c1ccccc1	nt	nt	nt	nt	-3	nt
COc1ccc2c3c([nH]c2c1)[C@H](CO)N(Cc1cccc(F)c1)CC31CN(CC2CC2)C1	nt	nt	nt	nt	5	6
C[C@@H]1CCCCO[C@H](CN(C)Cc2ccc(C(F)(F)F)cc2)[C@@H](C)CN([C@H](C)CO)C(=O)c2cc(NC(=O)c3ccccc3)ccc2O1	nt	nt	nt	nt	0	23
Oc1ccc(/C=N/N2CCN(C3c4ccccc4-c4ccccc43)CC2)cc1	-4	2	-5	2	1	15
Cc1c(C(=O)N2CCN(c3ccccn3)CC2)sc2ncnc(N3CCN(c4ccccc4)CC3)c12	4	22	9	-3	nt	nt
O=C(Nc1ccccc1)Nc1cc(OCC(F)(F)F)cc(OCC(F)(F)F)c1	85*	42	-27	93*	44	95*
COc1cc2c(cc1OC)C(C)N(C(=O)c1nccnc1C(=O)O)CC2 (stereo not given)	6	-4	9	nt	1	11
CS(=O)(=O)N1[C@@H]2c3ccc(-c4cccc(F)c4)c(=O)n3C[C@@H]2[C@@H](CO)[C@@H]1C(=O)NC1CCC1	nt	nt	nt	nt	-6	-18
O=C(Nc1c(F)cccc1F)c1cnc(N2CCN(c3ccccn3)CC2)c2ccccc12	30	73*	3	43	nt	33
Cc1noc(C)c1NC(=O)N(C)C[C@@H]1Oc2ccc(NS(=O)(=O)c3ccccc3)cc2CC(=O)N([C@H](C)CO)C[C@H]1C	nt	nt	nt	nt	-5	6
C[C@H](CO)N1C[C@H](C)[C@H](CN(C)C)Oc2cc(C#CC3CCCCC3)ccc2S1(=O)=O	nt	nt	nt	nt	4	nt
COCCn1c(C)cc(C(=O)COc2cccnc2[N+](=O)[O-])c1C	13	65*	-1	11	7	-11
CCCCn1c(CN2CCN(c3cccc(Cl)c3)CC2)nc2c1c(=O)[nH]c(=O)n2C	27	37	10	38	58*	nt

Compound activity from PubChem BioAssay.
